{"source": "paper PMC7819943", "about": "“Rice protein-binding microarrays: a tool to detect cis-acting elements near promoter regions in rice”", "note": "The full ranking holds about 35,000 sequences; the median of “fluorescence intensity (a.u.)” is about 10,000, and the highest 2% start at about 52,000. Many of the other results were omitted from the sample, so the highest values are more common in it than they were.", "data": [{"biological_target": "T1, OsWOX13 (Oryza sativa, UniProt Q5QMM3 1-267)", "T1 sequence": "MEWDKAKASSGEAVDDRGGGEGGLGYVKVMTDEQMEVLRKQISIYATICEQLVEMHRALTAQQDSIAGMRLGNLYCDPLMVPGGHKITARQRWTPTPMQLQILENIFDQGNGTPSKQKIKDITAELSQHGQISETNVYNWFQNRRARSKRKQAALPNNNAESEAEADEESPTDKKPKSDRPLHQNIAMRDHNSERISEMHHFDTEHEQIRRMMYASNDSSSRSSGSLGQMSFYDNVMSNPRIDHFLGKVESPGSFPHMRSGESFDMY", "test": "protein-binding microarray (RPBM); PBS, 2% BSA, 51.3 ng/ul salmon testes DNA, 50 uM zinc acetate, 200 nM TF, 25 C, 1 h; high values mean tight binding", "details": "protein: recombinant; tags: N-terminal polyhistidine and DsRed monomer fusion (pET32a); label: CyDye5-dUTP incorporated in the synthesized complementary strand; 3' TTTTT single-stranded linker to array surface; dsDNA, one strand shown", "in_short": "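In PBS with 2% BSA, salmon testes DNA and 50 µM zinc acetate, 200 nM protein was incubated on a custom Agilent array at 25 °C for 1 h and then washed off. The array had been made double-stranded by primer extension with Cy5-dUTP and blocked with 2% BSA. The proteins were transcription factors fused N-terminally to polyhistidine and DsRed, expressed in E. coli BL21-CodonPlus and purified on Ni–NTA. The binding signal is per-feature fluorescence intensity (arbitrary units) from an Axon 4000B scanner.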", "values": [{"sequence": "AATTGATTTATTTTGAAACAGAGAGAATACAGTTTATTTACGGAGTCACCTAGTGCAG", "binding signal": "32400 fluorescence intensity (a.u.)"}, {"sequence": "AGTCGAGTCAACTTAATTAACTTAACTTCAACCGTCGCTACGGAGTCACCTAGTGCAG", "binding signal": "5940 fluorescence intensity (a.u.)"}, {"sequence": "TGAAGATTGATGAGATGGACGGTACCATTGCCGATGCTGTCGGAGTCACCTAGTGCAG", "binding signal": "56700 fluorescence intensity (a.u.)"}, {"sequence": "ATCATAACTCCATCAGATAATTTGTGCAGAACGGCAGAACCGGAGTCACCTAGTGCAG", "binding signal": "5500 fluorescence intensity (a.u.)"}, {"sequence": "CAGTTGATTGGCCGACGTTATGATATGGTAGCTGAATTAGCGGAGTCACCTAGTGCAG", "binding signal": "44100 fluorescence intensity (a.u.)"}, {"sequence": "CAGATTAAAATTTCTGCTCAAGCTAGCCATCGATCATCTGCGGAGTCACCTAGTGCAG", "binding signal": "3930 fluorescence intensity (a.u.)"}, {"sequence": "ATAAATTAGCACCCACCTCTGCCTTCCTACCTTCCCCTCCCGGAGTCACCTAGTGCAG", "binding signal": "24900 fluorescence intensity (a.u.)"}, {"sequence": "TAGTCTTGATTGATTGGCAGATGACAGCATAATAGCCGTACGGAGTCACCTAGTGCAG", "binding signal": "65200 fluorescence intensity (a.u.)"}, {"sequence": "GGCTTTCCAGTTGATAAATCAATCATCATCCCCTTGATCGCGGAGTCACCTAGTGCAG", "binding signal": "8410 fluorescence intensity (a.u.)"}, {"sequence": "ATTGATTGAGAAAATAATGTTGGTGAATAAATTGTTATATCGGAGTCACCTAGTGCAG", "binding signal": "40700 fluorescence intensity (a.u.)"}, {"sequence": "ATAACTTTTAATTTAAGCTAATTTTATTTCTGCCGGACATCGGAGTCACCTAGTGCAG", "binding signal": "19600 fluorescence intensity (a.u.)"}, {"sequence": "CTGATTGATTTAGCGGCTCAACATATATACCAAGGCGGCGCGGAGTCACCTAGTGCAG", "binding signal": "61100 fluorescence intensity (a.u.)"}, {"sequence": "AATAATCATACTAATTATATAAGTATATACTAAATATTATCGGAGTCACCTAGTGCAG", "binding signal": "7370 fluorescence intensity (a.u.)"}, {"sequence": "TATATTATTTGTCAATCTTATTGTCAACTTATTAATCATCCGGAGTCACCTAGTGCAG", "binding signal": "7160 fluorescence intensity (a.u.)"}, {"sequence": "GCTGTTTGATCCATAATTTATCCGCGCGTCGTCACTCCGACGGAGTCACCTAGTGCAG", "binding signal": "5840 fluorescence intensity (a.u.)"}, {"sequence": "CTGATTAGCATGCAGGATAGGAACTGATCTGTACTTGTCGCGGAGTCACCTAGTGCAG", "binding signal": "22300 fluorescence intensity (a.u.)"}, {"sequence": "CTGACTTTGTCATACGTCTATGATTTGCCACTGACTTTATCGGAGTCACCTAGTGCAG", "binding signal": "4530 fluorescence intensity (a.u.)"}, {"sequence": "GTAGATATTGATGATTTATATAACTTTGTTGTTGATGACTCGGAGTCACCTAGTGCAG", "binding signal": "14500 fluorescence intensity (a.u.)"}, {"sequence": "AAATTTATGTAATTATTATTTATTTTATTGTGACTTGATTCGGAGTCACCTAGTGCAG", "binding signal": "8590 fluorescence intensity (a.u.)"}, {"sequence": "CCTTAATTAATTAATTAATTACGTGCTATTTATTTCTTGGCGGAGTCACCTAGTGCAG", "binding signal": "55300 fluorescence intensity (a.u.)"}, {"sequence": "CTGACAGGTATTATTGCTTGATATATTTTACTCACTTTACCGGAGTCACCTAGTGCAG", "binding signal": "14800 fluorescence intensity (a.u.)"}, {"sequence": "ATAGATAGATAGATAATAGATAGATAGAAGATAGATAGATCGGAGTCACCTAGTGCAG", "binding signal": "44600 fluorescence intensity (a.u.)"}, {"sequence": "ATACTAATTATACGGTCACACCTATCCGTTGCATGATGCACGGAGTCACCTAGTGCAG", "binding signal": "21100 fluorescence intensity (a.u.)"}, {"sequence": "AAATAATGTACAAAAGGTGATAGATGAAACAATAAAGTAGCGGAGTCACCTAGTGCAG", "binding signal": "4460 fluorescence intensity (a.u.)"}, {"sequence": "CTCCCGTGCAGTTGCCAGTTGATTGGTTCAGCGTGGCTGCCGGAGTCACCTAGTGCAG", "binding signal": "9720 fluorescence intensity (a.u.)"}, {"sequence": "TAAAATTAGTCAAACTTAAAGCAGTTTGATTTTGACTAAACGGAGTCACCTAGTGCAG", "binding signal": "3740 fluorescence intensity (a.u.)"}, {"sequence": "GGTGGATGAGAATGGATTGAATGAAAACAACAACATATTACGGAGTCACCTAGTGCAG", "binding signal": "7970 fluorescence intensity (a.u.)"}, {"sequence": "CCGACGGCTCAGATTGACTGCAGTAGTGGGTATCTCTTCTCGGAGTCACCTAGTGCAG", "binding signal": "13700 fluorescence intensity (a.u.)"}, {"sequence": "CCGTCGCCTGATGGAGCAGAATCGTGAAACACGTTGTAAGCGGAGTCACCTAGTGCAG", "binding signal": "57800 fluorescence intensity (a.u.)"}, {"sequence": "CATGGTCAATCTACTCGTTAACGTACATTCACGGTTATTTCGGAGTCACCTAGTGCAG", "binding signal": "9160 fluorescence intensity (a.u.)"}, {"sequence": "CTTTGACAGACAGATATCCATTCATACGTGCACAGGCGACCGGAGTCACCTAGTGCAG", "binding signal": "55300 fluorescence intensity (a.u.)"}, {"sequence": "AAAGTAATTAGTGTTTTCTTGATTAGTCTTTTCCTTGTATCGGAGTCACCTAGTGCAG", "binding signal": "42700 fluorescence intensity (a.u.)"}, {"sequence": "GAGATATAATTGATTAGAGTTACTTTCAATCTTTTCCGTGCGGAGTCACCTAGTGCAG", "binding signal": "62000 fluorescence intensity (a.u.)"}, {"sequence": "AGTTTTCTGTTCAATGATTTGGTTGAATCAAATTGTTCCTCGGAGTCACCTAGTGCAG", "binding signal": "4400 fluorescence intensity (a.u.)"}, {"sequence": "ACATCTAATTTGAAATGGATGTAGTATATTCTAATTGCATCGGAGTCACCTAGTGCAG", "binding signal": "17000 fluorescence intensity (a.u.)"}, {"sequence": "AAACCATTAGCGCATAATTTATTGAGTTTTAATTATTTCACGGAGTCACCTAGTGCAG", "binding signal": "6070 fluorescence intensity (a.u.)"}, {"sequence": "TACTATGATTTTCTTTGAATTCAGGTCCTTGCGATTCCAGCGGAGTCACCTAGTGCAG", "binding signal": "3510 fluorescence intensity (a.u.)"}, {"sequence": "CGTCTACCGTGATTGTTTCGATACAATTGTGTGCAAGTTACGGAGTCACCTAGTGCAG", "binding signal": "21200 fluorescence intensity (a.u.)"}, {"sequence": "CCAAATGGGACAAAAGATTGAAAAGAAAACTGACAGCCGCCGGAGTCACCTAGTGCAG", "binding signal": "13900 fluorescence intensity (a.u.)"}, {"sequence": "CCTGATTTCCTCCTTTCAGTGAAGTGTTAAACCCTAGCTACGGAGTCACCTAGTGCAG", "binding signal": "21500 fluorescence intensity (a.u.)"}, {"sequence": "GACAAATTTACAGTAGTTTAACTTTAAGCAAAGTCAAAACCGGAGTCACCTAGTGCAG", "binding signal": "6260 fluorescence intensity (a.u.)"}, {"sequence": "TGATGATTTGATTTGATTTGATTCAATCTCCAAATCGATCCGGAGTCACCTAGTGCAG", "binding signal": "65100 fluorescence intensity (a.u.)"}]}]}
